Measurements: the supplement of paper PMC6992640

test system: UCD52 (cells of a triple-negative basal-like breast cancer xenograft); experiment: cell viability of combination (% of vehicle); higher = less cytotoxic; details: 1 µM; 72 h; partner dose: 10 nM
Protocol: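 PDX cells were treated for 72 h with each drug at 1 µM plus carfilzomib (10 nM; 100 nM for WHIM2). Luciferase viability is expressed as percent of vehicle.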

Compound	cell viability of combination
CC(C)C(=O)OCC(=O)[C@@]12O[C@H](C3CCCCC3)O[C@@H]1C[C@H]1[C@@H]3CCC4=CC(=O)C=C[C@]4(C)[C@H]3[C@@H](O)C[C@@]12C [Ciclesonide] + CC(C)C[C@H](NC(=O)[C@H](CCc1ccccc1)NC(=O)CN1CCOCC1)C(=O)N[C@@H](Cc1ccccc1)C(=O)N[C@@H](CC(C)C)C(=O)[C@@]1(C)CO1 [Carfilzomib]	88.6
Oc1c(Cl)cc(Cl)c2cccnc12 [Chloroxine] + CC(C)C[C@H](NC(=O)[C@H](CCc1ccccc1)NC(=O)CN1CCOCC1)C(=O)N[C@@H](Cc1ccccc1)C(=O)N[C@@H](CC(C)C)C(=O)[C@@]1(C)CO1 [Carfilzomib]	62.4
COc1cccc2c1C(=O)c1c(O)c3c(c(O)c1C2=O)C[C@@](O)(C(C)=O)C[C@@H]3O[C@H]1C[C@H](N)[C@H](O)[C@H](C)O1.Cl [Daunorubicin HCl] + CC(C)C[C@H](NC(=O)[C@H](CCc1ccccc1)NC(=O)CN1CCOCC1)C(=O)N[C@@H](Cc1ccccc1)C(=O)N[C@@H](CC(C)C)C(=O)[C@@]1(C)CO1 [Carfilzomib]	17.1
CCOc1cc2ncc(C#N)c(Nc3ccc(F)c(Cl)c3)c2cc1NC(=O)C=CCN(C)C [Pelitinib (EKB-569)] + CC(C)C[C@H](NC(=O)[C@H](CCc1ccccc1)NC(=O)CN1CCOCC1)C(=O)N[C@@H](Cc1ccccc1)C(=O)N[C@@H](CC(C)C)C(=O)[C@@]1(C)CO1 [Carfilzomib]	40.8
COCCn1c2c([n+](Cc3cnccn3)c1C)C(=O)c1ccccc1C2=O.[Br-] + CC(C)C[C@H](NC(=O)[C@H](CCc1ccccc1)NC(=O)CN1CCOCC1)C(=O)N[C@@H](Cc1ccccc1)C(=O)N[C@@H](CC(C)C)C(=O)[C@@]1(C)CO1 [Carfilzomib]	17.4
CC(C)CC(NC(=O)C(CCc1ccccc1)NC(=O)CN1CCOCC1)C(=O)NC(Cc1ccccc1)C(=O)NC(CC(C)C)C(=O)C1(C)CO1 (stereo unspecified) [Carfilzomib (PR-171)] + CC(C)C[C@H](NC(=O)[C@H](CCc1ccccc1)NC(=O)CN1CCOCC1)C(=O)N[C@@H](Cc1ccccc1)C(=O)N[C@@H](CC(C)C)C(=O)[C@@]1(C)CO1 [Carfilzomib]	14.2
COc1cccc2c1C(=O)c1c(O)c3c(c(O)c1C2=O)CC(O)(C(=O)CO)CC3OC1CC(N)C(O)C(C)O1.Cl (stereo unspecified) [Doxorubicin (Adriamycin) HCl] + CC(C)C[C@H](NC(=O)[C@H](CCc1ccccc1)NC(=O)CN1CCOCC1)C(=O)N[C@@H](Cc1ccccc1)C(=O)N[C@@H](CC(C)C)C(=O)[C@@]1(C)CO1 [Carfilzomib]	30.2
CC(C)N=c1cc2n(-c3ccc(Cl)cc3)c3ccccc3nc-2cc1Nc1ccc(Cl)cc1 [Clofazimine] + CC(C)C[C@H](NC(=O)[C@H](CCc1ccccc1)NC(=O)CN1CCOCC1)C(=O)N[C@@H](Cc1ccccc1)C(=O)N[C@@H](CC(C)C)C(=O)[C@@]1(C)CO1 [Carfilzomib]	62.7
Cl.Nc1ccn(C2OC(CO)C(O)C2O)c(=O)n1 (stereo unspecified) [Cytarabine hydrochloride] + CC(C)C[C@H](NC(=O)[C@H](CCc1ccccc1)NC(=O)CN1CCOCC1)C(=O)N[C@@H](Cc1ccccc1)C(=O)N[C@@H](CC(C)C)C(=O)[C@@]1(C)CO1 [Carfilzomib]	77.1
CCC(NC(=O)C(C)NC)C(=O)N1CC(O)CC1Cc1c(-c2[nH]c3cc(F)ccc3c2CC2CC(O)CN2C(=O)C(CC)NC(=O)C(C)NC)[nH]c2cc(F)ccc12 (stereo unspecified) + CC(C)C[C@H](NC(=O)[C@H](CCc1ccccc1)NC(=O)CN1CCOCC1)C(=O)N[C@@H](Cc1ccccc1)C(=O)N[C@@H](CC(C)C)C(=O)[C@@]1(C)CO1 [Carfilzomib]	43
O=C(NN=Cc1ccc([N+](=O)[O-])o1)c1ccc(O)cc1 [Nifuroxazide] + CC(C)C[C@H](NC(=O)[C@H](CCc1ccccc1)NC(=O)CN1CCOCC1)C(=O)N[C@@H](Cc1ccccc1)C(=O)N[C@@H](CC(C)C)C(=O)[C@@]1(C)CO1 [Carfilzomib]	57.6
